From PubChem BioAssay AID1851 (National Center for Advancing Translational Sciences (NCATS), 2009)
Out of some 16,000 compounds screened, about 5,700 (36%) were called active. Not shown: some 24% with an inconclusive outcome. The list shows a part of the results. A number with no mark means an inactive call. Calls follow the shape of the dose curve; as a rule, active = well fitted curve in the direction sought with a large enough effect; inconclusive = small, poorly fitted or top-dose-only effect, or effect the other way; inactive = no such curve, though single readings can be large or run the other way.

target: Cytochrome P450 1A2 (Homo sapiens) (UniProt P05177); test: Cytochrome panel assay with activity outcomes; conditions: recombinant CYP, pro-luciferin dealkylation, luminescence, p450-cyp1a2; series mostly up to 57.1 µM
% is scaled to controls: 0 for no effect and ±100 for the full control effect.

Chain of Cytochrome P450 1A2 (Homo sapiens) (P05177 whole entry, looked up): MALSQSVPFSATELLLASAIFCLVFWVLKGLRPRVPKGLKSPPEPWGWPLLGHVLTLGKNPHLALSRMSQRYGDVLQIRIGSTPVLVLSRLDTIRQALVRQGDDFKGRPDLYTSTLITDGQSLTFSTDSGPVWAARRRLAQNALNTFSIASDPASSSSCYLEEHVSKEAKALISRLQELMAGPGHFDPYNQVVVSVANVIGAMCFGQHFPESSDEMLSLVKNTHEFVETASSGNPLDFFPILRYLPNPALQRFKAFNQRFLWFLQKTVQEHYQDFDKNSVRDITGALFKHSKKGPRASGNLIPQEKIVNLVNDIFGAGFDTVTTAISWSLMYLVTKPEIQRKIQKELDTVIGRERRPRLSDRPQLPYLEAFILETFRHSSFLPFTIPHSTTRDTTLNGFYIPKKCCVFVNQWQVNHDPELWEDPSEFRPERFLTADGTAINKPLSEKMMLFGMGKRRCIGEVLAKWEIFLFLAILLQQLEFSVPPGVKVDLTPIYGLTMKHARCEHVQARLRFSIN

Structure (SMILES) | AC50 | activity, negative = inhibition
COCCNC(=O)COc1ccc(OCCNC[C@@H](O)COc2ccccc2)cc1 | inactive | –
COc1ccc2[nH]cc(CCNc3nc(-c4ccc(C(=O)N(C)C)cc4)nc4ccccc34)c2c1 | 15.8 µM (active) | –
N#Cc1c(-c2ccc3c(c2)OCO3)ccn2nc(-c3cccc(C(F)(F)F)c3)nc12 | 0.0562 µM (active) | –
CN(Cc1ccco1)c1ccnc(-c2cccc(NS(C)(=O)=O)c2)n1 | 1.26 µM (active) | –
S=C(S)O[C@@H]1C[C@@H]2C[C@H]1[C@@H]1CCC[C@H]21 | inactive | –
CC[C@H]1C(=O)OC[C@H]1Cc1cncn1C | inactive | –
O=C(c1ccccc1)c1c[nH]c(C(=O)NCc2cccnc2)c1 | 3.55 µM (active) | –
O=c1oc(-c2ccco2)nc2c1cnn2-c1ccccc1 | 2 µM (active) | –
[O-][N+](CCO)(CCO)c1ncnc2nc[nH]c12 | – | -5.88% [at 11.4 µM]
CS(=O)(=O)c1ccc(Cn2c3c(c4cc(F)cc(F)c42)CCC[C@H]3CC(=O)O)cc1 | inactive | –
C[C@]12CC3CC(N)(C1)C[C@@](C)(C3)C2 | inactive | –
Cc1cc(=O)[nH]c(-n2[nH]c3c(c2=O)CCCC3)n1 | inactive | –
COC(=O)c1[nH]c2ccc(Br)cc2c1NC(=O)CN1CCN(C2CCCCC2)CC1 | 12.6 µM (active) | –
C/C(=N\N1CCN(C2c3ccccc3-c3ccccc32)CC1)c1cccnc1 | 12.6 µM (active) | –
N#C/C(=C\c1c[nH]c2ccccc12)C(=O)c1ccc(O)c(O)c1 | 1.26 µM (active) | –
CCC(=O)c1ccc2c(c1)N(CCCN(C)C)c1ccccc1S2 | 0.631 µM (active) | –
Cn1c(=O)c2c(-c3cccc(F)c3)c3c(nc2n(C)c1=O)-c1ccccc1C3O (stereo unspecified) | inactive | –
O=c1ccc(NS(=O)(=O)c2ccccc2)cn1Cc1ccc(Cl)c(Cl)c1 | inactive | –
CCn1ccc(C(=O)Oc2ccc(Cl)cc2)n1 | 14.1 µM (active) | –
CCC(=O)OCC(=O)[C@@]1(OC(=O)CC)[C@H](C)C[C@@H]2[C@H]3CCC4=CC(=O)C=C[C@]4(C)[C@]3(Cl)[C@@H](O)C[C@@]21C | inactive | –
O=C(CCN1C(=O)c2cccc3cccc(c23)C1=O)N1CCN(Cc2ccc3c(c2)OCO3)CC1 | inactive | –
O=C(CSc1nnc(CNc2ccc(F)cc2)o1)OC1CCCCC1 | 25.1 µM (active) | –
CC12CCC(C(=O)O)(C/C1=N\O)C2(C)C (stereo unspecified) | inactive | –
N#Cc1cccc(-c2nccc(NCc3cccnc3)n2)c1 | 0.251 µM (active) | –

Structure (SMILES) | AC50 | activity, negative = inhibition
CC1(C)CC(=O)C2=C(C1)N(c1ccc(F)cc1)C(N)=C(C#N)C2c1cccs1 (stereo unspecified) | inactive | –
CCOc1ccc(N2C(=O)CS/C2=N/NC(=O)COc2ccc3ccccc3c2)cc1 | 14.1 µM (active) | –
CC(=O)N1CCC[C@@]2(CCN(c3ncccn3)C2)C1 | inactive | –
O=C(Nc1cnc2ccccc2c1)c1cccc(-n2cnnn2)c1 | 12.6 µM (active) | –
Cc1ccc(C2C(C=Nc3c(C)n(C)n(-c4ccccc4)c3=O)=C(c3ccccc3)Oc3ccccc32)cc1 (stereo unspecified) | inactive | –
CC/C(=N/Nc1ccccc1)c1cnnc(SC)n1 | 10 µM (active) | –
COc1cc2ccccc2cc1C(=O)Nc1ccc(S(=O)(=O)Nc2cc(C)on2)cc1 | 25.1 µM (active) | –
COc1ccccc1-c1nccc(NCc2cnc(C)cn2)n1 | 12.6 µM (active) | –
O=C(O)[C@@H](O)[C@@H](O)[C@@H](O)[C@@H](O)C(=O)O (tested in a mixture with another compound) | inactive | –
O=C1C[C@H](c2ccccc2)[C@@H](c2ccc(Br)cc2)O1 | – | -6.17% [at 11.4 µM]
CC1=C(C(=O)OCc2ccccc2)C(c2ccc(Cl)cc2)NC(=O)N1CCCCCC(=O)O (stereo unspecified) | 25.1 µM (active) | –
O=C(CSC1=NCCS1)N1CCN(c2ccc(Cl)cc2)CC1 | 14.1 µM (active) | –
COC(=O)N1CCC2(CCCN(Cc3ccccc3OC)C2)CC1 | inactive | –
CCOC(=O)c1ccc(NC(=O)C(=O)NCC2CCCO2)cc1 (stereo unspecified) | inactive | –
COc1ccc(/C=N/NC(N)=S)cc1OC(=O)c1cccc2ccccc12 | 1.58 µM (active) | –
Clc1ccccc1C(Nc1ncccn1)Nc1ncccn1 | – | -16.9% [at 11.4 µM]
Cc1nn(CCc2n[nH]c(=S)n2-c2ccc(F)c(Cl)c2)c(C)c1[N+](=O)[O-] | inactive | –
Cc1noc(C)c1C(=O)N1CCC[C@@]2(CCN(Cc3nccs3)C2)C1 | inactive | –
CCS(=O)(=O)N1CCC(C(=O)NCc2ccco2)CC1 | inactive | –
Oc1c(CN2CCOCC2)ccc(CN2CCOCC2)c1O | – | -11.9% [at 2.29 µM]
CCCn1c(=O)c2[nH]c(-c3ccc(OCC(=O)NCCN)cc3)nc2n(CCC)c1=O | inactive | –
COc1ccc(C[C@H](N)C(=O)N[C@@H]2[C@H](O)[C@H](n3cnc4c(N(C)C)ncnc43)O[C@@H]2CO)cc1 | inactive | –
O=C(O)CSCCc1ccccc1 | – | -15.5% [at 11.4 µM]
COc1ccc2[nH]cc(CCNc3ccnc(-c4ccc5c(c4)OCO5)n3)c2c1 | 0.631 µM (active) | –

Structure (SMILES) | AC50 | activity, negative = inhibition
COc1ccc(Cc2nnc(NC(=O)Cn3cnc4c3c(=O)n(C)c(=O)n4C)s2)cc1OC | inactive | –
O=C(c1ccncc1)N1CCC2(CCCN(Cc3ccncc3)C2)CC1 | 6.31 µM (active) | –
CCCOc1ccc(C2C(=O)N(C3CCCCC3)CC(=O)N2C2CC2)cc1OC (stereo unspecified) | inactive | –
O=C(c1cn(-c2ccccc2)nc1-c1cccs1)N1CCOCC1 | 15.8 µM (active) | –
O=C(O)CP(=O)(O)O | inactive | –
CCCS(=O)(=O)N1CCCC(C(=O)NCCCN2CCN(c3ccc(F)cc3)CC2)C1 (stereo unspecified) | inactive | –
CC1=c2c(oc3cc(O)c(Nc4c(C)cc(O)cc4O)c(C)c23)=CC(=O)C1=Nc1c(C)cc(O)cc1O | 3.16 µM (active) | –
O=c1[nH]c(SCc2c(Cl)c(Cl)c(Cl)c(Cl)c2Cl)nc(=S)[nH]1 | 1 µM (active) | –
COc1cccc(-c2cc(=O)c3ccccc3o2)c1N | 0.2 µM (active) | –
O=C(CCc1ccccc1)NNC(=O)C1CCCCC1 | inactive | –
CN(C1CCCCC1)S(=O)(=O)c1ccc(NC(=S)NC(=O)c2cccs2)cc1 | inactive | –
O=C(CCN1CCN(c2ccccc2F)CC1)Nc1ccccc1F | inactive | –
COc1cc2c(cc1C(F)(F)F)N(C(=O)Nc1cc(F)cc(-c3cccnc3)c1)CC2 | 0.316 µM (active) | –
Cn1c(=O)cc(SCC(=O)NCCCN2CCOCC2)c2ccc(Cl)cc21 | inactive | –
CC(=O)Nc1ccc(S(=O)(=O)NC(CC(=O)NCCCN2CCOCC2)C(C)C)cc1 (stereo unspecified) | inactive | –
CCN(CC)S(=O)(=O)c1ccc(OC)c(NC(=O)CSc2ccccc2)c1 | 15.8 µM (active) | –
Cc1c(NC(=O)C2CCN(S(=O)(=O)c3ccc(Cl)cc3)CC2)c(=O)n(-c2ccccc2)n1C | inactive | –
Oc1ccc(-c2nc(-c3ccc(F)cc3)c(-c3ccncc3)[nH]2)cc1 | 15.8 µM (active) | –
O=C1CC(=O)C(n2cncn2)C(c2cccc(Cl)c2)C1 (stereo unspecified) | inactive | –
CCOC(=O)C1=C(c2ccccc2)N=c2s/c(=C\c3ccco3)c(=O)n2C1c1cccs1 (stereo unspecified) | 6.31 µM (active) | –
C[C@@H]1CCCN(C[C@@H](O)CN2CCCc3ccccc32)C1 | – | -10.7% [at 11.4 µM]
CCN(c1nc(N)c(C(=O)N=C(N)N)nc1Cl)C(C)C | 2 µM (active) | –
O=C(O)c1cccnc1Nc1cccc(C(F)(F)F)c1 | 5.01 µM (active) | –
CCCNC(=O)OC[C@H]1O[C@@H](CCO/N=C\[C@@H](NS(=O)(=O)c2ccc(C)cc2)[C@H](C)/C=C\CC(=O)OC)C=C[C@@H]1Oc1ccc(OC)cc1 | – | 2.17% [at 11.4 µM]

Structure (SMILES) | AC50 | activity, negative = inhibition
O=[N+]([O-])c1ccc(N2CCN(Cc3ccccc3)CC2)c(S(=O)(=O)N2CCOCC2)c1 | inactive | –
Cc1ccc(S(=O)(=O)Oc2ccc(/C=C(/NC(=O)c3ccccc3)C(=O)Nc3ccccc3)cc2)cc1 | inactive | –
Cc1nc(S(=O)(=O)NC2CCCCC2)c(C#N)c(C)c1Cl | 10 µM (active) | –
CO[C@@H]1COC(=O)CCC[C@@H](C)[C@H](OC)COC(=O)CCC[C@H]1C | – | 5.33% [at 11.4 µM]
O=C(NN=C1C2CC3CC(C2)CC1C3)c1ccncc1 | inactive | –
CO[C@@H]1CC[C@@]2(C)[C@@H](CC[C@@]3(C)[C@H]2CC=C2[C@H]4CC(C)(C)[C@H](O)[C@@H](OC(C)=O)[C@]4(CO)[C@H](O)C[C@]23C)[C@@]1(C)CO (tested in a mixture with another compound) | – | 3.18% [at 25.6 µM]
COc1ccc(NC(=O)/C(=C\c2cc(OC)c(OC)cc2[N+](=O)[O-])NC(=O)c2ccccc2)cc1 | inactive | –
CC(C)(C[C@@]1(C)NC(=O)NC1=O)OCc1ccccc1 | – | -12.1% [at 2.29 µM]
COc1cccc(Cn2c(=O)c(-c3cc(F)cc(F)c3)nc3cnc(N4CCN(C)CC4)nc32)c1 | inactive | –
O=c1cc(N2CCN(c3cccc(Cl)c3)CC2)[nH]c(=O)n1C1CCCCC1 | inactive | –
CSc1cc2c(cc1C(F)(F)F)N(C(=O)Nc1cccnc1)CC2 | 0.000794 µM (active) | –
O=C(CSc1nnc(Cn2nnc3ccccc32)o1)Nc1cccc(Cl)c1 | 12.6 µM (active) | –
CN(C)c1ncc2nc(-c3cccs3)c(=O)n(C[C@H]3CCCO3)c2n1 | 1.58 µM (active) | –
Cc1ccc(C(=O)NCC2CCCO2)cc1N1CCCC1=O (stereo unspecified) | inactive | –
Cc1ccc(-n2c3c(c(=O)[nH]c2=O)C(C(F)(F)F)(C(F)(F)F)NC(=O)N3)cc1 | inactive | –
CC1(C)Cc2c(sc3nc(-c4ccccc4)n(N)c(=O)c23)CO1 | 7.08 µM (active) | –
CCOC(=O)c1oc2ccccc2c1NC(=O)c1ccc2c(c1)OCO2 | 1 µM (active) | –
O=C(CCCN1CCC(O)(c2cccc(C(F)(F)F)c2)CC1)c1ccc(F)cc1 | inactive | –
COc1ccc(CNC(=O)c2csc(Cc3ccc(Cl)cc3)n2)cc1 | 0.891 µM (active) | –
Cc1nn(Cc2ccc(Cl)cc2)c(C)c1NC(=O)Cn1nc([N+](=O)[O-])c(Cl)c1C | inactive | –
NCc1ccc(S(N)(=O)=O)cc1 | – | -4.42% [at 25.6 µM]
CCOC(=O)c1sc2nc(CC(=O)OC)nc(NCc3ccc(F)cc3)c2c1C | 14.1 µM (active) | –
COc1ccc(N(C)C(=O)c2ccc3nc(-c4ccccc4)c(-c4ccccc4)nc3c2)cc1 | inactive | –
O=C(O)Cc1c(O)ccc2ccccc12 | – | -9.69% [at 11.4 µM]
